Assay outcomes deposited in PubChem BioAssay by National Center for Advancing Translational Sciences (NCATS).
ALOX12 inhib: blocks human 12-lipoxygenase activity. P18054. purified 12-hLO, xylenol orange hydroperoxide absorbance. Potency, µM (titrated, usually from 57.1 µM), for the others: top-dose activity change, negative = inhibition, usual class: inhibitors. 150,000 compounds, 0.12% hits; active = well fitted inhibition curve with a large enough effect; inconclusive = small, poorly fitted or top-dose-only effect; also: potency is read from the fitted curve at half-maximal effect; nearly all actives have a fitted effect of over 55% in size
Target sequence (P18054 whole entry, looked up): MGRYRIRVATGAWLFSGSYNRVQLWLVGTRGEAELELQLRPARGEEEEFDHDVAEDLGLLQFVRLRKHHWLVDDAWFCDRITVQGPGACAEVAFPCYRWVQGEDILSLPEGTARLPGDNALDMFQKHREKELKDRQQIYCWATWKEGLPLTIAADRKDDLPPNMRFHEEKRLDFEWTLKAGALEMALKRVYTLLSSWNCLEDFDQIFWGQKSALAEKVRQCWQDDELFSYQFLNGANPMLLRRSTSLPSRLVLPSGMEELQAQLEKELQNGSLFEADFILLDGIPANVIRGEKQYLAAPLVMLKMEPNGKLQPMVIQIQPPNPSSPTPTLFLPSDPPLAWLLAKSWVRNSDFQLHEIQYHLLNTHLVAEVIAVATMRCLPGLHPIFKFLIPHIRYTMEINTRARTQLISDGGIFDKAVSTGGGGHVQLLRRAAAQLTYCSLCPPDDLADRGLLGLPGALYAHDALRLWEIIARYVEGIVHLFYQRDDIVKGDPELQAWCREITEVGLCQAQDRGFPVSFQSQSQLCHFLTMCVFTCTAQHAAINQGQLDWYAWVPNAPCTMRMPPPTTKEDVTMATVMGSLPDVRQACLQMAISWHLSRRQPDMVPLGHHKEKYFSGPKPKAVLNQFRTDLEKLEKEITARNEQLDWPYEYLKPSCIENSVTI
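Hydroperoxide formation by human 12-lipoxygenase from 40 uM arachidonic acid was followed colorimetrically via ferric-xylenol orange complex, using the 573/405 nm absorbance ratio. Enzyme concentration was 150 nM, with 30 min reaction at room temperature.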
PNC assembly inh: inhibitors of perinucleolar compartment assembly; PC3M PTB-GFP, PNC prevalence imaging, 16 h; hits give low values; activity change (PNC), negative = inhibition, % at 10 µM; 140,000 compounds, 3.1% hits; AID 2417;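 active = readout at or below -70, meaning at least 70% loss of cells showing the perinucleolar compartment, a nuclear body marking cancer cells; inconclusive = readout between -30 and a set limit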;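 also: plate controls were DMSO wells for no effect and camptothecin positive control wells for full effect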
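PC3M cells stably expressing PTB-GFP, 750–1000 cells/well, treated 16 h at 37 °C with compound (23 nl of library stock), in duplicate. After paraformaldehyde fixation and Hoechst stain, imaged at 20x; PNC prevalence scored by image analysis.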
HPGD block: inhibitors of human 15-hydroxyprostaglandin dehydrogenase (HPGD); purified HPGD, NADH fluorescence kinetic, PGE2 substrate; Potency, µM, for inactives: at the highest dose activity change, negative = inhibition, actives largely listed as inhibitors; P15428; 150,000 compounds, 4.3% hits; also: potency is read from the fitted curve at half-maximal effect
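20 nM HPGD preincubated 15 min at room temperature with compound in 50 mM Tris-HCl pH 8, 0.01% Tween 20. Started with 1 mM NAD+ and 30 uM prostaglandin E2; NADH fluorescence (360/450 nm) read 5 times over 30-s intervals, last minus first.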
ALDH1A1 block: blocks purified human ALDH1A1 activity. Purified ALDH1A1, NADH fluorescence, propionaldehyde substrate. Potency, µM (titrated, usually from 75.3 µM), without a hit: at the top dose activity, negative = inhibition, usual class: inhibitors. 220,000 compounds, 7.3% hits. AID 1030;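 also: potency is read from the fitted curve at half-maximal effect; plate controls were no enzyme wells and a reference inhibitor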
LMNA splice mod: LMNA splicing modulation; Potency, µM (highest dose often 46.1 µM), without a hit: at the highest dose ratio change, negative = inhibition, hits mostly inhibitors; HeLa LMNA splicing GFP/RFP minigene ratio, 48 h; AID 1487; 200,000 compounds, 0.01% hits; active = well fitted inhibition curve with a large enough effect in the signal ratio, with a control signal flat, not every such curve was filed as active; inconclusive = small, poorly fitted or top-dose-only effect, or effect the other way, or a change in a side signal; the % refers to the signal ratio; also: potency is read from the fitted curve at half-maximal effect
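S3 HeLa cells stably expressing lamin A-EGFP splicing minigene plus DsRed2, 600 cells/well, 48 h compound exposure at 37C. Laser-scanning cytometry; analysed as GFP (500-530 nm)/RFP (575-640 nm) total intensity ratio; 0.5% DMSO vehicle.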
Active calls of the source: *; [ ] = another dose, or the depositor's remark. Compounds with a hit are over-represented: about 10% of the library has one in this group of screens. Unless noted, calls follow the shape of the dose curve; as a rule, active = well fitted inhibition curve with a large enough effect (not every such curve was filed as active); inconclusive = small, poorly fitted or top-dose-only effect, or another doubt; inactive = no such curve, though single readings can be large or run the other way. Unless noted, % is scaled to controls: 0 for no effect and ±100 for the full control effect.

Screening CCOc1cc(NC2CS(=O)(=O)CC2O)c(OCC)cc1NC(=O)c1ccccc1 (configuration not stated) returned ALOX12 inhib -25%, PNC assembly inh 78, HPGD block -13%, ALDH1A1 block 13µM* and LMNA splice mod -6%.
For O=C(O)CC1(CC(=O)NCc2cc(F)cc3c2OCOC3)CCCCC1 the results were ALDH1A1 block 10µM*.
`Cc1cc(N2CCN(c3ccccc3)CC2)nc(-c2ccccc2)n1` gave ALOX12 inhib -6%, PNC assembly inh inconclusive, HPGD block -17%, ALDH1A1 block -1% and LMNA splice mod inconclusive.
For COC(=O)[C@@]1(Cc2ccccc2)[C@H]2c3cc(C(=O)N4CCCC4)n(Cc4ccccc4)c3C[C@H]2CN1C(=O)c1ccccc1 the results were ALOX12 inhib -8%, HPGD block -13% and ALDH1A1 block -9%.
Screening Cc1cc2c(c(=O)n1Cc1ccccn1)C(c1ccc3c(c1)OCO3)C(C#N)=C(N)O2 (configuration not stated) returned ALOX12 inhib -1%, PNC assembly inh -11, HPGD block -12%, ALDH1A1 block 13µM* and LMNA splice mod 2%.
Screening COc1cccc(NC(=O)C2CCN(c3nnc(C)c4c(C)n(-c5ccccc5)nc34)CC2)c1 returned LMNA splice mod -2%[46 µM].
`CN1CCNC(=O)C1CC(=O)NCC1(c2ccccc2)CCCCC1` (configuration not stated) gave ALDH1A1 block 16µM* and LMNA splice mod inconclusive.
`C=CCOC(=O)NC(c1ccc(F)c(F)c1)C(C(=O)CCl)C(=O)OC` (configuration not stated) gave HPGD block -22% and ALDH1A1 block 10µM*.
CC(=O)OCC1OC(C#Cc2ccc(Cl)cc2)C=CC1OC(C)=O (configuration not stated) was read as ALDH1A1 block -1%[13.5 µM].
Cc1ccc(-c2csc(N/N=C/C=C/c3ccccc3)n2)cc1 was read as ALOX12 inhib -18%, PNC assembly inh 90, HPGD block -26%, ALDH1A1 block 22µM* and LMNA splice mod 2%.
For Cc1cccc(Cl)c1NC[C@H](O)CN1CCN(C)CC1 the results were ALOX12 inhib 4%[11.4 µM], HPGD block -4% and ALDH1A1 block 1%[13.5 µM].
`COC(=O)c1ccc(C(NC(=O)OCc2ccccc2)/C(=C/[C@@H](C)C(=O)NCC2CC2)c2cccnc2)cc1` (some centres not stated) gave ALOX12 inhib -2%, HPGD block -2% and ALDH1A1 block -1%.
`CN1C(=O)/C(=C/c2ccc(-c3ccccc3[N+](=O)[O-])o2)SC1=Nc1ccc(Cl)c(C(=O)O)c1` gave ALOX12 inhib -3%, PNC assembly inh inconclusive, HPGD block 14µM*, ALDH1A1 block 13µM* and LMNA splice mod -3%.
For CCOC(=O)c1ccc(NC(=O)N(CC)CC)cc1 the results were ALOX12 inhib -2%, PNC assembly inh -92*, HPGD block 0%, ALDH1A1 block 12% and LMNA splice mod 13%.
For COC(=O)CSc1nc2c(c(=O)n(C)c(=O)n2C)n1CCCc1ccccc1 the results were ALOX12 inhib -7%, PNC assembly inh -7, HPGD block -2%, ALDH1A1 block -11% and LMNA splice mod 8%.
For Cc1ccc(CSCCNC(=O)/C=C/c2ccccc2Cl)cc1 the results were ALOX12 inhib inconclusive, PNC assembly inh -23, HPGD block 8.9µM*, ALDH1A1 block 4.5µM* and LMNA splice mod inconclusive.
For Cc1c(NC2=NC(C)(C)Cc3ccccc32)c(=O)n(-c2ccccc2)n1C the results were ALOX12 inhib 6%, PNC assembly inh -88*, HPGD block -6%, ALDH1A1 block 8% and LMNA splice mod -5%.
For CCOC(=O)CC1Sc2ccccc2NC1=O (configuration not stated) the results were ALOX12 inhib -7%, PNC assembly inh 15, HPGD block -13%, ALDH1A1 block 1% and LMNA splice mod 10%.
COc1ccc(/C=C2\N=C3CCCCCN3C2=O)cc1OC was read as ALOX12 inhib -15%, PNC assembly inh 4, HPGD block -17%, ALDH1A1 block 14µM* and LMNA splice mod 9%.
`COC(=O)c1ccc(SCC(=O)NC2CCCC2)c([N+](=O)[O-])c1` gave ALOX12 inhib -1%, PNC assembly inh 52, HPGD block 35µM*, ALDH1A1 block 1% and LMNA splice mod -1%.
Screening O=C(O)CCCC(=O)Nc1ccc(Cl)c(Cl)c1 returned ALOX12 inhib -3%, PNC assembly inh 36, HPGD block -4%, ALDH1A1 block -2% and LMNA splice mod -6%.
`O=C(NCc1ccco1)c1ccccc1F` gave ALOX12 inhib -3%, PNC assembly inh inconclusive, HPGD block inconclusive, ALDH1A1 block -4% and LMNA splice mod -8%.
For O=C(NC1CCCCCCC1)c1ccc(CNc2c(N3CCOCC3)c(=O)c2=O)cc1 the results were ALOX12 inhib -4%, PNC assembly inh -26, HPGD block 18µM*, ALDH1A1 block inconclusive and LMNA splice mod -8%.
`CC(C)(N)C(=O)N[C@@H]1C(=O)N2[C@@H]1SC(C)(C)[C@H]2C(=O)O` gave ALOX12 inhib 2%[11.4 µM], HPGD block -9% and ALDH1A1 block -2%[13.5 µM].
`O=C(NCC1CCN(Cc2cccc(F)c2)CC1)c1cc2ccc3cccnc3c2[nH]1` gave LMNA splice mod -9%[46 µM].
Screening Cc1ccc(S(=O)(=O)Nc2ccccc2C(=O)c2ccc(C)c(C)c2)cc1 returned ALOX12 inhib 3%[11.4 µM], HPGD block inconclusive and ALDH1A1 block inconclusive.
`CCN1C(=O)S/C(=C/c2ccsc2)C1=O` gave ALOX12 inhib 1%, PNC assembly inh -1, HPGD block -28%, ALDH1A1 block inconclusive and LMNA splice mod -1%.
Screening COc1ccc(C2=Nn3c(nnc3-c3ccco3)SC2)cc1 returned ALOX12 inhib 11%, PNC assembly inh -26, HPGD block -26%, ALDH1A1 block inconclusive and LMNA splice mod -8%.
Screening COC(=O)CCCC1=CC2=C(c3ccccc3)C(=O)C(C)(OC(=O)C3CCCC3)C(=O)C2=CN1CCc1ccccn1 (configuration not stated) returned ALOX12 inhib 4%[11.4 µM], HPGD block -1%, ALDH1A1 block inconclusive and LMNA splice mod inconclusive.
For CCOC(=O)c1cccc(NC(=O)C2CCCO2)c1 (configuration not stated) the results were ALOX12 inhib 2%, PNC assembly inh inconclusive, HPGD block -16%, ALDH1A1 block 2% and LMNA splice mod 2%.
COc1ccc(-n2c(=O)c(C)nc3cncnc32)cc1 was read as ALOX12 inhib -5%, HPGD block -30% and ALDH1A1 block 25µM*.
`CC(=O)[C@]1(O)CCC2C3CC(C)C4=CC(=O)C=CC4(C)[C@@]3(F)C(O)C[C@]21C` (some centres not stated) gave ALOX12 inhib 0%, HPGD block -2% and ALDH1A1 block -3%.
